High-throughput results: PubChem, The Scripps Research Institute Molecular Screening Center
GPR151 ag = human GPR151 activation; PathHunter beta-arrestin GPR151 cells, luminescence; activation, % at 11.2 µM; 1% of 650,000 active; in the data active = activation above about 4.9%;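 also: 0% = median of compound wells and 100% = cells with positive control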
Target sequence (Q8TDV0 whole entry, looked up): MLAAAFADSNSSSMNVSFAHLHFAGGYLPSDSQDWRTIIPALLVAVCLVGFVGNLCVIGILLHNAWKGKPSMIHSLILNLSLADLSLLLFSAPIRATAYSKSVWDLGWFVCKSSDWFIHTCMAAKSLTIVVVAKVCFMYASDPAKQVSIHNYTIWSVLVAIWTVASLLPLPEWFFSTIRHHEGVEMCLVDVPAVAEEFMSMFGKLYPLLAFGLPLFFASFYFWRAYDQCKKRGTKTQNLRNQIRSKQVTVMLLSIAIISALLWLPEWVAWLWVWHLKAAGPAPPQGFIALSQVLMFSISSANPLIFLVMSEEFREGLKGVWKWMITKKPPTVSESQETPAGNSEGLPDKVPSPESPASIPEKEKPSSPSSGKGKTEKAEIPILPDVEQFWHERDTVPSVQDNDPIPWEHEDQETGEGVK
FBW7 activator = human FBW7 E3 ligase activation, primary screen | Q969H0 | AlphaScreen FBW7–phospho-cyclin E peptide binding, activator screen | normalized activity (activation), % at 26.1 µM | 0.13% of 650,000 active; in the data active = normalized activity above about 1.9%;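 also: purified mutant Fbw7 with reduced substrate affinity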
MITF primary = blocks human microphthalmia-associated transcription factor; 0.91% of 650,000 active; inhibition, % at 2.6 µM; AlphaScreen MITF homodimerization, bead proximity signal; in the data active = inhibition above about 50%;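 also: 0% = vehicle wells with protein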
TEAD-YAP block = TEAD-YAP interaction inhibition | 1.4% of 640,000 active | HEK-TIYL cells, TEAD-Gal4/YAP UAS-luciferase luminescence | inhibition, % at 9.12 µM; in the data active = inhibition above about 32%;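 also: 0% = median of test compound wells and 100% = reference inhibitor wells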
The depositor's hits bear a star. Hits are enriched below; roughly 3.5% of the tested compounds scored in any of these assays.

What do the screens show for `COc1ccc(NC(=O)C(=O)NCC2CCCO2)c(OC)c1` (stereo unspecified)?
GPR151 ag: 1; FBW7 activator: 0; MITF primary: -2; TEAD-YAP block: -21

Results for CCCNC(=O)c1cc(N2CCN(Cc3ccc4c(c3)OCO4)CC2)nc2ccccc12 ?
GPR151 ag: 0; FBW7 activator: 0; MITF primary: -4; TEAD-YAP block: -9

Results for COc1ccc(S(=O)(=O)N2CCCOC2CNC(=O)C(=O)NCC(C)C)cc1OC (stereo unspecified) ?
GPR151 ag: 0; FBW7 activator: 0; MITF primary: -4; TEAD-YAP block: -1

Results for Nc1c(C(=O)c2ccc(F)cc2)sc2nc(-c3ccccc3)cc(-c3ccco3)c12 ?
GPR151 ag: 2; FBW7 activator: 0; MITF primary: 63*; TEAD-YAP block: 7

How did CC(=O)Nc1nnc(SCC(=O)NC2CCCCC2)s1 do in these assays?
GPR151 ag: 0; FBW7 activator: 0; MITF primary: -8; TEAD-YAP block: -4

How did Nc1nc(NCc2cccc(C(F)(F)F)c2)cc(-c2csc3ccccc23)n1 do in these assays?
GPR151 ag: -1; FBW7 activator: 0; MITF primary: 9; TEAD-YAP block: 53*

Results for COc1ccccc1NC(=S)NC(=O)c1ccccc1OC ?
GPR151 ag: -1; FBW7 activator: 0; MITF primary: 7; TEAD-YAP block: 39*

Results for CCC(C(=O)Nc1cc(Cl)ccc1C)n1nnc(C(=O)OC)c1C(=O)OC (stereo unspecified) ?
GPR151 ag: 1; FBW7 activator: 0; MITF primary: -4; TEAD-YAP block: -2

Results for C/C=C/C(=O)Oc1ccccc1/C=C1/N=C(c2ccc(Cl)cc2)OC1=O ?
GPR151 ag: -1; FBW7 activator: 0; MITF primary: 19; TEAD-YAP block: 36*

What do the screens show for `COc1cccc(/C=N/Nc2cc(-n3cc(C)cn3)ncn2)c1O`?
GPR151 ag: -2; FBW7 activator: 0; MITF primary: 73*; TEAD-YAP block: 88*

Results for CCOC(=O)c1sc(NC(=S)NCc2cc(C)n(C)n2)c(C(=O)OCC)c1C ?
GPR151 ag: -1; FBW7 activator: 0; MITF primary: 4; TEAD-YAP block: -4

Results for NC(=O)c1ccc(Nc2nccc(-c3cccc(Nc4ccccc4)c3)n2)cc1 ?
GPR151 ag: -2; FBW7 activator: 1; MITF primary: 5; TEAD-YAP block: 46*

Results for Cc1nn(C)c(C)c1-c1nc(NCCO)c2ncn(-c3ccsc3)c2n1 ?
GPR151 ag: 0; FBW7 activator: 0; MITF primary: 8; TEAD-YAP block: 43*

What do the screens show for `O=S(=O)(O)CCc1cc[n+](CC(O)CO)cc1` (stereo unspecified)?
GPR151 ag: -1; FBW7 activator: 2.8*; MITF primary: 8; TEAD-YAP block: 6

Results for COc1ccc(CCNc2nc(-c3ccc(OC)nc3)nc3nc[nH]c23)cc1 ?
GPR151 ag: 0; FBW7 activator: 0; MITF primary: 15; TEAD-YAP block: 20

Results for CC1CCCCN1C(=O)CSc1nnc(-c2ccc(O)cc2)o1 (stereo unspecified) ?
GPR151 ag: -1; FBW7 activator: 0; MITF primary: -6; TEAD-YAP block: 49*

How did CCOc1ccc2ccccc2c1/C=C1/SC(=O)N(CC(=O)OC)C1=O do in these assays?
GPR151 ag: -1; FBW7 activator: 0; MITF primary: 12; TEAD-YAP block: 42*

Results for N[C@@H](Cc1ccc(Cl)cc1)c1nc2ccc(-c3cn[nH]c3)cc2c(=O)[nH]1 ?
GPR151 ag: -1; FBW7 activator: -1; MITF primary: 13; TEAD-YAP block: 86*

What do the screens show for `O=C(Nc1ccc(Cl)cc1)c1cc(S(=O)(=O)NCCC2=CCCCC2)ccc1F`?
GPR151 ag: 1; FBW7 activator: 0; MITF primary: 9; TEAD-YAP block: 27

Results for Nc1nc2ccccc2n1C(=O)c1ccccc1 ?
GPR151 ag: -8; FBW7 activator: 0; MITF primary: 2; TEAD-YAP block: 52*

Results for OC(CNCC1CCCO1)COc1ccc(OCC(O)NCC2CCCO2)cc1 (stereo unspecified) ?
GPR151 ag: -1; FBW7 activator: 2.3*; MITF primary: 12; TEAD-YAP block: 6

How did CN(C)c1ccc(C2NC(=S)NC3=C2N2CCC3CC2)cc1 (stereo unspecified) do in these assays?
GPR151 ag: 0; FBW7 activator: 0; MITF primary: 1; TEAD-YAP block: -10

What do the screens show for `Cc1cccc(-n2nc3c(c2NC(=O)c2cccc(C(F)(F)F)c2)CSC3)c1C`?
GPR151 ag: -2; FBW7 activator: 1; MITF primary: 4; TEAD-YAP block: 9

Results for COc1ccc(/C=C2\SC(=O)N(CC(=O)Nc3ccc(C)cc3)C2=O)cc1OC ?
GPR151 ag: -1; FBW7 activator: 1; MITF primary: 12; TEAD-YAP block: 0

What do the screens show for `Cc1cccc(N2C(=O)c3ccc(C(=O)Nc4ccccc4O)cc3C2=O)c1`?
GPR151 ag: -6; FBW7 activator: 0; MITF primary: -4; TEAD-YAP block: 0

What do the screens show for `Cc1cc(C)c2sc(NC(=O)COc3ccccc3)nc2n1`?
GPR151 ag: 1; FBW7 activator: 0; MITF primary: -16; TEAD-YAP block: -8

Results for COc1cc(C(=O)N/N=C/c2ccc([N+](=O)[O-])o2)cc(OC)c1OC ?
GPR151 ag: -1; FBW7 activator: 0; MITF primary: 13; TEAD-YAP block: 34*

Results for Cc1ccc(N2CCN(C(=O)Cc3nn(C)c(=O)c4ccccc34)CC2C)cc1 (stereo unspecified) ?
GPR151 ag: 0; FBW7 activator: 0; MITF primary: 5; TEAD-YAP block: 38*

What do the screens show for `Cc1cccc(-c2nc(C(N)=O)c3[nH]c(=O)n(-c4ccccc4)c3n2)c1`?
GPR151 ag: 0; FBW7 activator: 0; MITF primary: 4; TEAD-YAP block: 2

How did O=S(=O)(Cc1cccc(F)c1)NCc1cccc(Oc2ccc(F)cc2)c1 do in these assays?
GPR151 ag: 3; FBW7 activator: 0; MITF primary: 0; TEAD-YAP block: 24

Results for CC(=O)N(C1=C(N2CCCCC2)C(=O)c2ccccc2C1=O)c1ccc(C)cc1 ?
GPR151 ag: -1; FBW7 activator: 0; MITF primary: 24; TEAD-YAP block: -12

Results for Cc1ccc(CNC2CCN(Cc3ccccc3)CC2)o1 ?
GPR151 ag: 0; FBW7 activator: 0; MITF primary: 23; TEAD-YAP block: 1

Results for Oc1ccc(-c2csc(NCc3ccccc3)n2)cc1O ?
GPR151 ag: 0; FBW7 activator: 0; MITF primary: 26; TEAD-YAP block: -82

Results for CN1CCN(C/C=C/c2ccc(N(C)C)cc2)CC1 ?
GPR151 ag: 0; FBW7 activator: 0; MITF primary: 68*; TEAD-YAP block: 6

Results for CCCCCCCCCCCCC[N+](C)(C)Cc1ccccc1 ?
GPR151 ag: 1; FBW7 activator: 0; MITF primary: 24; TEAD-YAP block: 38*
